Bioassay records deposited in PubChem BioAssay by SRMLSC.
NADH enzymes = inhibitors of enzymes used to reach an NAD/NADH endpoint; coupled PK/LDH NADH assays, four targets; IC50, µM (top dose mostly 10 µM), inactives show at the highest dose inhibition; 65,000 compounds, 0.02% hits;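 active = single-dose screening hits from any of four coupled enzyme assays that gave an IC50 when retested across doses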;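 note: the DPM-DC format reads NADH fluorescence rather than 340 nm absorbance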
Spn DPM-DC inh = S. pneumoniae DPM-DC inhibition; purified DPM-DC, PK/LDH coupled NADH fluorescence; calls only at 10 µM; 65,000 compounds, 0.49% hits; AID 556;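 active = the 320 compounds with the highest percent inhibition in the single-dose primary screen, excluding strongly autofluorescent ones, cut at about 32% in these data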;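 note: kinetic rate of NADH fluorescence loss reporting ADP formed by the decarboxylase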
Fluor 339 460 = intrinsic fluorescence of library compounds, ex339/em460 – biochemical, MLSMR library, data from DPM-DC assay, artefact control, profiling panel. compound autofluorescence, ex339/em460 nm, NADH buffer; active compounds read high; 1 = no-compound wells, NADH background. fluorescence fold increase at 10 µM. 65,000 compounds, 5.5% hits. AID 709;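 active = at 10 µM, mean starting fluorescence two-fold or more over control wells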;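 note: signal is the first read of a kinetic run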
Spn MK inh = S. pneumoniae mevalonate kinase inhibition; purified MK, PK/LDH-coupled NADH absorbance 340 nm; inhibition, % at 10 µM; 65,000 compounds, 0.48% hits;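 active = ranked among the strongest by inhibition in the single 10 µM screen, a fixed top-ranked set picked for dose follow-up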
Abs 340nm = compounds absorbing at 340 nm | AID 708 | compound absorbance at 340 nm, fold over control | fold change at 10 µM | 65,000 tested, under 10 active;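 active = at 10 µM dose, initial 340 nm absorbance at least 2 fold that of control wells; inactive = change under 2 fold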;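 note: initial absorbance extrapolated from kinetic A340 decline of NADH oxidation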
PMK inhibit = S. pneumoniae PMK inhibition; purified PMK, PK/LDH-coupled NADH absorbance 340 nm; inhibition, % at 10 µM; 65,000 compounds, 0.49% hits; AID 539;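 active = top-ranked compounds by inhibition in the single 10 µM screen, taking a fixed number of the strongest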;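 note: 0% = full reaction with DMSO carrier and 100% = background rate without enzyme reaction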
* = called active by the depositor; i = inactive; x = not tested or not shown; + = active, no number. Rows were chosen to be rich in hits. Some 6.3% of all compounds tested hit in one or more screens of this group.

SMILES	NADH enzymes	Spn DPM-DC inh	Fluor 339 460	Spn MK inh	Abs 340nm	PMK inhibit
CCOC(=O)N1C(=O)c2cc(OC)ccc2S1(=O)=O	19µM*	i	1.2	9	1	29*
Cc1ccc2nsnc2c1S(=O)(=O)N(Cc1cc2cccc(C)c2[nH]c1=O)CC1CCCO1 (configuration not stated)	1%	i	1.1	3	1	0
Cc1ccc2[nH]c3c(c2c1)CCc1cn[nH]c1-3	6%	i	1.8	3	0.99	12
CC1CCN(CCCNC(=O)c2n[nH]c(=O)c3ccccc23)CC1	1%	i	1.1	2	1.1	0
O=C(NC1CCCCC1)N1CCN(CCc2ccccc2)CC1	1%	i	1.1	3	1.1	0
COC(=O)c1cccc(Oc2nc3c(c(=O)n(C)c(=O)n3C)n2C(C)C)c1	2%	i	1	4	0.98	0
Cc1ccc(NC(=O)N(Cc2ccc3c(c2)OCO3)Cc2cc3cc4c(cc3[nH]c2=O)OCCO4)cc1	3%	i	1.4	0	1.1	8
Cn1nc(-c2ccc(Cl)cc2)c2cc(C(=O)NCCN3CCOCC3)sc21	8%	x	2.1*	5	1.1	10
Cc1ccc(N(C(=O)C2CCCO2)C2C=CS(=O)(=O)C2)cc1Cl (configuration not stated)	9%	i	1.2	12	1	15
Cc1occc1-c1nnc2sc(-c3ccc(-c4ccc(Cl)cc4)o3)nn12	7%	x	2.1*	3	1	10
O=C(NCc1ccccc1)NC1(C(=O)N2CCN(c3ccccc3)CC2)CCCCC1	7%	i	1	5	0.97	17
Cc1sc2nc3n(c(=O)c2c1C)CCCS3	2%	i	1.1	2	1.1	2
Cc1cc(N2CCN(C(=O)c3ccco3)CC2)n2nc(-c3cccc(Cl)c3)cc2n1	15%	+	0.7	8	1	2
COCCN(CCOC)Cc1cc(=O)oc2cc3c(cc12)CCC3	9%	i	1.2	7	1.1	14
Cc1cccn2c(=O)c3cc(C(=O)NCCCN4CCOCC4)n(C)c3nc12	2%	x	2.1*	3	1.1	0
CC(C)(C)C(=O)/C=C(N)/C=C/c1ccccc1	0%	i	1.1	0	1.1	1
Cc1ccc(-c2nc3ccccc3[nH]2)s1	2%	x	2.5*	11	1.1	6
Cc1ccc(S(=O)(=O)N2CCOCC2)cc1C(=O)OCC(=O)N1CCc2ccccc2C1	3%	i	1	6	0.99	9
CCOC(=O)CSc1cc(=O)n(C)c2cc(Cl)ccc12	16%	+	0.93	13	1	3
CCOC(=O)c1[nH]c2ccccc2c1NC(=O)CC(C)(C)C	8%	i	1.7	4	1.1	3
O=[n+]1cc(-c2ccc(F)cc2)n([O-])c2c1CCC2	4%	i	1	0	1	18
Cc1cc(NC(=O)CCCS(=O)(=O)c2nc(-c3cccs3)cc(C(F)(F)F)n2)no1	8%	x	3.4*	3	1.2	13
COc1ccc2[nH]cc(C(=O)N3CCCCC3)c(=O)c2c1	5%	i	2.1*	9	1.1	2
CCOC(=O)c1cc2c(=O)n3ccccc3nc2n(CCCOC)c1=NC(=O)C(C)(C)C	6%	x	2.4*	13	1	0
COc1cccc(-n2nnc3c(=O)n(CC(=O)N4CCC(Cc5ccccc5)CC4)cnc32)c1	2%	i	1.1	0	1.1	6
SMILES	NADH enzymes	Spn DPM-DC inh	Fluor 339 460	Spn MK inh	Abs 340nm	PMK inhibit
Clc1ccccc1OCCn1ccnc1	3%	i	1.1	10	1.1	0
O=C(N1CCCC1)n1c(Cc2ccccc2)nc2ccccc21	1%	i	1.1	2	1	0
OCCN(Cc1ccccc1)Cc1cccc(F)c1	15%	i	1.2	45*	1.1	0
CCOC(=O)CSc1n[nH]c(-c2cccnc2)n1	9%	i	1	0	1	25*
CS(=O)(=O)N(CCc1ccccc1)CC(=O)N1CCc2ccccc2C1	3%	i	1.1	8	1	0
COCCOC(=O)c1cc(C(=O)c2cc(F)ccc2O)coc1=N	8%	i	2.4*	10	1	16
O=C(Cc1coc(-c2ccc(F)cc2)n1)N1CCOCC1	11%	i	1	0	1	32*
